From the supplement of paper PMC11732987, “Enantioselective OTUD7B fragment discovery through chemoproteomics screening and high-throughput optimisation” (Communications Chemistry, 2025)

Key:
Experiment in all cases: log2 ratio of Biotin-Ahx-Ub-VS probe labelling (fragment/DMSO); higher = less target engagement (more negative = stronger competition), active = hit call of the paper (q ≤ 0.05, log2 ratio ≤ -1)
Settings in all cases: compound concentration: 200 uM; treatment time: 3 h
USP34 = USP34 (UniProt Q70CQ2)
Sequence of USP34 (Q70CQ2 whole entry, the tested form may be a part): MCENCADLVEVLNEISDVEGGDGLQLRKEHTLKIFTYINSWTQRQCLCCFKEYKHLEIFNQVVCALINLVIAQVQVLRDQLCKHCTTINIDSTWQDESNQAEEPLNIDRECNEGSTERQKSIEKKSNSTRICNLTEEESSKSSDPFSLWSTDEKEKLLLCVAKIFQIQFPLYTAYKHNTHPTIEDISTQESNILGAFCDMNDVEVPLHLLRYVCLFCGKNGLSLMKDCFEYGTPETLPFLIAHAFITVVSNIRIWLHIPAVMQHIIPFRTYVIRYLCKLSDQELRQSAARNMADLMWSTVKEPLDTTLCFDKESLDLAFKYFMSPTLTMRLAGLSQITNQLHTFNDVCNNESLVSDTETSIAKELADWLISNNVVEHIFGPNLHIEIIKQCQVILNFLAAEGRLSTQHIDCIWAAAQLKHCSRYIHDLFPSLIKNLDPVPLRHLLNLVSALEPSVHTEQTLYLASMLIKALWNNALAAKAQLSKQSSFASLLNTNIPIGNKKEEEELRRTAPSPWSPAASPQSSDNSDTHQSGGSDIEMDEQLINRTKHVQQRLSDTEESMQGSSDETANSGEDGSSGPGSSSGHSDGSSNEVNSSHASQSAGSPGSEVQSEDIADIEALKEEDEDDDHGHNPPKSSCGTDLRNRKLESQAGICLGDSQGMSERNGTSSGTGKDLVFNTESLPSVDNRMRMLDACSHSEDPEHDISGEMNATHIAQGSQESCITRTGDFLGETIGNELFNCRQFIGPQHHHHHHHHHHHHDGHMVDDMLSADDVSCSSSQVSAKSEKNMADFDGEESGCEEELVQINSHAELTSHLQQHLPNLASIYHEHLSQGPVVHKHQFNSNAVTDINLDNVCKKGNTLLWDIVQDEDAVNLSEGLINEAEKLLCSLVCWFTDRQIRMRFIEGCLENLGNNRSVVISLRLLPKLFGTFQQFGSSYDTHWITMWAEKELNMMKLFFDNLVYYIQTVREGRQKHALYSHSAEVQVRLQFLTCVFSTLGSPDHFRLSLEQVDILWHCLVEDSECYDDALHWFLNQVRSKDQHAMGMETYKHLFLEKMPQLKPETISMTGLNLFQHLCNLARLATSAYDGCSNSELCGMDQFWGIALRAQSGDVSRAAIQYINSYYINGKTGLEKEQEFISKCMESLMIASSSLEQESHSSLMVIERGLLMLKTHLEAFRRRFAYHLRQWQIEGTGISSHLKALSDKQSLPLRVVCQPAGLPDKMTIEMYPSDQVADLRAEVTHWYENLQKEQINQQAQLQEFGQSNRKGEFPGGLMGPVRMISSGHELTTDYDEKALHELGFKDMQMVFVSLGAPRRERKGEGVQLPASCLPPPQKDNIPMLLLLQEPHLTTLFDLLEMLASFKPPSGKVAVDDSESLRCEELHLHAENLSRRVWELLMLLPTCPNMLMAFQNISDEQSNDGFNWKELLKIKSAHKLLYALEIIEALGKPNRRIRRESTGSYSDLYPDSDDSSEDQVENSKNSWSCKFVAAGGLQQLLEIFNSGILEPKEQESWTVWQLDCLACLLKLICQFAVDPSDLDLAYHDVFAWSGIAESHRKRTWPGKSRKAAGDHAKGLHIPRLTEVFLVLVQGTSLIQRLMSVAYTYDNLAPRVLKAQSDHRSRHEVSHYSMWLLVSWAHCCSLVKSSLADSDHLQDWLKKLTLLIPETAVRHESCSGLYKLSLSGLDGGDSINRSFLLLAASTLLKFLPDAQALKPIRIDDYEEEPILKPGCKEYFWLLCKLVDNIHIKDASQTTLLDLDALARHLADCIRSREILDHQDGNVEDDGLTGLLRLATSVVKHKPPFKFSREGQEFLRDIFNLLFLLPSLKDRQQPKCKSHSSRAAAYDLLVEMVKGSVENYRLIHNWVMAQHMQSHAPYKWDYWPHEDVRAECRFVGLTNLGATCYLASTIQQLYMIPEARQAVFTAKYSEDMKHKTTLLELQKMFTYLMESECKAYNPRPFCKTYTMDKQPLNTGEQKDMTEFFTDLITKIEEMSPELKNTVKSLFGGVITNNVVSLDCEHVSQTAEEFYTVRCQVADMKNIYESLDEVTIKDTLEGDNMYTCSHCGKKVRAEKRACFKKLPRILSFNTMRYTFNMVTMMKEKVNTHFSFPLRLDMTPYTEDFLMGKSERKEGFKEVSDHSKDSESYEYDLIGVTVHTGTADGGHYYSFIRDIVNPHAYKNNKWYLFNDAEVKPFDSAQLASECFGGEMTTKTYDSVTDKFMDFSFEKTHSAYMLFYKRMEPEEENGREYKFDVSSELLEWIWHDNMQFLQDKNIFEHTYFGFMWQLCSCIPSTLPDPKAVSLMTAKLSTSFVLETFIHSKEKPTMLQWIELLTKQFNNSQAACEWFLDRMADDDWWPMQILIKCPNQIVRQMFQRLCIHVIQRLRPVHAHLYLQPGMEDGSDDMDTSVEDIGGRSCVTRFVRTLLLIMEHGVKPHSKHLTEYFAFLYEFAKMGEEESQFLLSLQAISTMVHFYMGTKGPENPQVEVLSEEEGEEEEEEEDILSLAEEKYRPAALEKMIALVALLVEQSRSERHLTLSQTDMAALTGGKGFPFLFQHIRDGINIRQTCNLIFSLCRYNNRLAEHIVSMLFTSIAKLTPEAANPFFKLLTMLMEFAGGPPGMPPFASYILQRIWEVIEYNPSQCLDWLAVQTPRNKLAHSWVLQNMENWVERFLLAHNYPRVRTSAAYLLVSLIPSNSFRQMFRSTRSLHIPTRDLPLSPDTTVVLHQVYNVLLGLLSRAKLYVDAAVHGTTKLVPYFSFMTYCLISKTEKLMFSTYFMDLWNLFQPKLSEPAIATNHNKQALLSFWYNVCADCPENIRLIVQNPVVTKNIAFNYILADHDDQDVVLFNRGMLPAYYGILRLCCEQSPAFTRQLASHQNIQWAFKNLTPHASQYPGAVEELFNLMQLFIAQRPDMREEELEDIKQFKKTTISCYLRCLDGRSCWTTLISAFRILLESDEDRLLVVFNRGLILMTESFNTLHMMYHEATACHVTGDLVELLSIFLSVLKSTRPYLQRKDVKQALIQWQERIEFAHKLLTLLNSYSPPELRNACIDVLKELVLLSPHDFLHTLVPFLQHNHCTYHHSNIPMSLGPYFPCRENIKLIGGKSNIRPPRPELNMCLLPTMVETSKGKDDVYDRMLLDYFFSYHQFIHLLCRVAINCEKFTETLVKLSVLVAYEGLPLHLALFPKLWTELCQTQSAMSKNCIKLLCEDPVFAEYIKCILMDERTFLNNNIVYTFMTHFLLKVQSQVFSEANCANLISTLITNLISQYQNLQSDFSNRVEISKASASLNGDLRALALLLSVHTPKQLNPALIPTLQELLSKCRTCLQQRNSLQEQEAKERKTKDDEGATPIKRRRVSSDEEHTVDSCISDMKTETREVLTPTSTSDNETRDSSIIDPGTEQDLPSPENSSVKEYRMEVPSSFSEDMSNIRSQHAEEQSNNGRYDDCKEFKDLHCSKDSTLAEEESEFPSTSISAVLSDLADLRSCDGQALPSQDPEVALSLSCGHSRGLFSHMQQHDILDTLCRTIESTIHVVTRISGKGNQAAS
Method in brief: (§1)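 Average log2 ratios of fragment over vehicle were obtained by unpaired t-test from global-median-normalised Spectronaut label-free quantities. Proteins with ≥2 unique peptides were included. HEK293T lysate (495 µg per sample) was treated in triplicate with fragment at 200 µM or vehicle for 3 h, then with Biotin-Ahx-Ub-VS at 0.5 µM final for 1 h, and labelled DUBs were NeutrAvidin-enriched and run by diaPASEF LC-MS/MS.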

USP36 = target: T1, USP36 (UniProt Q9P275)
T1 sequence (whole entry): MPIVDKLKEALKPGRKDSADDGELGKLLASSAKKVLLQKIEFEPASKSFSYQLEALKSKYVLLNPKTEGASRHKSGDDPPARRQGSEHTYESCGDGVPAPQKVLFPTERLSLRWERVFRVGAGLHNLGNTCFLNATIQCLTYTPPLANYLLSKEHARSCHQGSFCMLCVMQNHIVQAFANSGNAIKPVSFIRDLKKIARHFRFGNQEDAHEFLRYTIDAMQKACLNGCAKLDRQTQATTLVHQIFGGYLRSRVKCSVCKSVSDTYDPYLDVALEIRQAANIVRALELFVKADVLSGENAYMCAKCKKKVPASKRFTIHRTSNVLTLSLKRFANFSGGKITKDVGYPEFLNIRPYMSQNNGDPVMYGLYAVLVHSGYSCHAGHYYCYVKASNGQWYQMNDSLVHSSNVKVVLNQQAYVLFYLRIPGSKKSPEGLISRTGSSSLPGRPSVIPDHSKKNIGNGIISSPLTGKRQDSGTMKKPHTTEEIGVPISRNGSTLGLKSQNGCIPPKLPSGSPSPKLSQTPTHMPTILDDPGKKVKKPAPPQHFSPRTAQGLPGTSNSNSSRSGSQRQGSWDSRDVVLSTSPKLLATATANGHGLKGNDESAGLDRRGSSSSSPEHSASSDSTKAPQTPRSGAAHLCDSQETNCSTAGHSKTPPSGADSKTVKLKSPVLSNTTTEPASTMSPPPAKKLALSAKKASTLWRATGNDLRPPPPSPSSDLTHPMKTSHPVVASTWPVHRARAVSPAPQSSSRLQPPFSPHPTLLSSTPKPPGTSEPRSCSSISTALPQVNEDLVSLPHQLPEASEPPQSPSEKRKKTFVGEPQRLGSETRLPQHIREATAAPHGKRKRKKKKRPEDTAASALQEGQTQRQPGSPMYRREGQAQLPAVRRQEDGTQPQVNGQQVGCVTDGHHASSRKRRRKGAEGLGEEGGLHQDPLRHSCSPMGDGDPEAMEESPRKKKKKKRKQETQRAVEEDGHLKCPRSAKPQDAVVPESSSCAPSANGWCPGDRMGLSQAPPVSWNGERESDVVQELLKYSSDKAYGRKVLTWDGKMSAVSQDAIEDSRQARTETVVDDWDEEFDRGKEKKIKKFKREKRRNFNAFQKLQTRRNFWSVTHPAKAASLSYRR
Method in brief: as §1

USP38 = target: T2, USP38 (UniProt Q8NB14)
T2 sequence (whole entry): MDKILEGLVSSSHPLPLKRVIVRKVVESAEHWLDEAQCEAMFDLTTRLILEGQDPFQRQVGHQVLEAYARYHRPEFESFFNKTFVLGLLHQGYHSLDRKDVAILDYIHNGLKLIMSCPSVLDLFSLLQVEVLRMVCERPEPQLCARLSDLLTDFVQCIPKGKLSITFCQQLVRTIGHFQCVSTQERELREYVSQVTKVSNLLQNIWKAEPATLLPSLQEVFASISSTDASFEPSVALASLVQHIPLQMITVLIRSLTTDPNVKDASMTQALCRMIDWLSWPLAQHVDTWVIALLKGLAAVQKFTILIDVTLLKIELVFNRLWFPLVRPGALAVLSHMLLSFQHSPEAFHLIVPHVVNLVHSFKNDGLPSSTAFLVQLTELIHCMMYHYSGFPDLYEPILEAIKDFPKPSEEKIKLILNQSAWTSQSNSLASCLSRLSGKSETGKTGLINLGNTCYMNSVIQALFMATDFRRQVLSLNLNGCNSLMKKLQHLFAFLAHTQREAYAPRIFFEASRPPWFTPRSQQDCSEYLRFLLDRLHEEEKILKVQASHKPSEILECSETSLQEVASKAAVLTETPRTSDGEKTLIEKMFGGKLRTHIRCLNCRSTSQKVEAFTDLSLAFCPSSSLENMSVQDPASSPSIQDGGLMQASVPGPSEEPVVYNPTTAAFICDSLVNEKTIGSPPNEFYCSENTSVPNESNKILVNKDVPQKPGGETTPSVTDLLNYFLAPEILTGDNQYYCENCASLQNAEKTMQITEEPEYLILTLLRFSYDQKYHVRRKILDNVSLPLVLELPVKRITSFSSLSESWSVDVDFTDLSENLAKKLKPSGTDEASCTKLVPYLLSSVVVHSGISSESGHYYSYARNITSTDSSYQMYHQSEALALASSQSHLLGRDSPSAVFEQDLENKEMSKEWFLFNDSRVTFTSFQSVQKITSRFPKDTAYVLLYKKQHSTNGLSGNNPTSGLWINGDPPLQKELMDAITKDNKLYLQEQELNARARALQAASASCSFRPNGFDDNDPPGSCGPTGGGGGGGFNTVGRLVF
Method in brief: as §1

USP39 = target: T3, USP39 (UniProt Q53GS9)
T3 sequence (whole entry): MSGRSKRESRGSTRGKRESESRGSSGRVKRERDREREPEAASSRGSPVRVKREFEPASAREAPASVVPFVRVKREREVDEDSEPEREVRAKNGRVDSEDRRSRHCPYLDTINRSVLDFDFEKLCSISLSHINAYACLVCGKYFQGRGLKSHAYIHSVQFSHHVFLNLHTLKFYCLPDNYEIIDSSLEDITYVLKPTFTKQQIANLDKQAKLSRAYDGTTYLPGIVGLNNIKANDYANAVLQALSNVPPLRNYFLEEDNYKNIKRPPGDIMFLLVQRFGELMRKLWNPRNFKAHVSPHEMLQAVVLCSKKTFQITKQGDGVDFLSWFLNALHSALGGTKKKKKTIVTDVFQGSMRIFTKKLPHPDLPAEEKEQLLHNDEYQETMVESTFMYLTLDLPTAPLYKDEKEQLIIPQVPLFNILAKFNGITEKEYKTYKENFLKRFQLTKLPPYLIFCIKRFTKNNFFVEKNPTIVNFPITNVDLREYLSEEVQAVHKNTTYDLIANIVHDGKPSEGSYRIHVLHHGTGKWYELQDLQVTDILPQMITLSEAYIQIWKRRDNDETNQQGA
Method in brief: as §1

USP4 = target: T4, USP4 (UniProt Q13107)
T4 sequence (whole entry): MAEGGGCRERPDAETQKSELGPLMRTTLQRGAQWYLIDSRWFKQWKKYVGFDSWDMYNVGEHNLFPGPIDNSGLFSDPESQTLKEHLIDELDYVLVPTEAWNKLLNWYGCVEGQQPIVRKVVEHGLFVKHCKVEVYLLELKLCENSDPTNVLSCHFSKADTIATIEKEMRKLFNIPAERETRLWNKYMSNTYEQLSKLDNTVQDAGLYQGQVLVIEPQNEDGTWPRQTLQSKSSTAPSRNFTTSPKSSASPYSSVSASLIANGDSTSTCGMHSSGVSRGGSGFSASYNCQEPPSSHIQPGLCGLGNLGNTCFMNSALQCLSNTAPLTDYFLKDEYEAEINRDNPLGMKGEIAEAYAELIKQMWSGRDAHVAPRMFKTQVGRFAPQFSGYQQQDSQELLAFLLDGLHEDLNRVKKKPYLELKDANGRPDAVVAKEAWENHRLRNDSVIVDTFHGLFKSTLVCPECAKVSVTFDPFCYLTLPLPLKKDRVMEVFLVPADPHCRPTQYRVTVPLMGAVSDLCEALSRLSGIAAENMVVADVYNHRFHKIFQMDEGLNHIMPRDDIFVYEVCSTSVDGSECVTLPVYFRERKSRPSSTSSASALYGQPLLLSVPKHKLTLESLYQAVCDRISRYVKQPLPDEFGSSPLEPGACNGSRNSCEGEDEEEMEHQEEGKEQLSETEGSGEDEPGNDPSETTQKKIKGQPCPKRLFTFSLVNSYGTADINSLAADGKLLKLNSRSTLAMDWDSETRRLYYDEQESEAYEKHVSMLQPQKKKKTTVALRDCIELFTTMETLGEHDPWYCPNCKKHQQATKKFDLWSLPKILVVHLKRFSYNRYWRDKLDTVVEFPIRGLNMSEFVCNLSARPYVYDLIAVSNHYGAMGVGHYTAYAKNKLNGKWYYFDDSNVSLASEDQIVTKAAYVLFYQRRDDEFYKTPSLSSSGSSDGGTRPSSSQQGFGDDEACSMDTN
Method in brief: as §1

Measured: log2 ratio of Biotin-Ahx-Ub-VS probe labelling

O=C(CCl)Nc1cccc2ncccc12
inactive: USP34 -0.104 | USP36 0.45 | USP38 0.13 | USP39 0.472 | USP4 0.0333
